Measurements from the supplement of paper PMC5940239.
Values without a mark were called inactive.

The compounds below were run on Madurella mycetomatis MM55 (assay: percent growth relative to solvent control; higher = less inhibition, active = 20 or less). Conditions: 100 µM; 7 days.

SMILES	percent growth
COc1ccc(N(CCc2cccc(C)n2)C(=O)C2CCCCC2)cc1	28%
N#Cc1nc(-c2ccccc2)oc1S(=O)(=O)c1ccc(Cl)cc1	31.4%
CC1CCCCN1C(=O)NCCc1coc(-c2ccc(F)cc2)n1 (stereo not drawn)	70%
COc1ccc(C2CC(c3cccs3)=NN2C(=O)c2ccco2)cc1OC (stereo not drawn)	100%
Nc1cccnc1Nc1ccc(Cl)cc1	80.6%
CCCCN(CCCC)c1c(C#N)cc(S(=O)(=O)Nc2ccccc2)cc1C#N	85.7%
Cc1nc2ccccn2c1C(=O)NCc1ccc(Cl)cc1	33.1%
CCC(Sc1nc2ccccc2o1)C(=O)Nc1nnc(C)s1 (stereo not drawn)	40.9%
CC1CCCN(C(=O)C(C)Nc2cc(Cl)ccc2N2CCOCC2)C1 (stereo not drawn)	53.8%
COc1cccc2c(C)nc(N=C(N)N)nc12	96.9%
CC(C)C(Oc1cccc2ccccc12)C(=O)O (stereo not drawn)	118%
N#Cc1nc(-c2ccccc2F)oc1NCCc1ccccc1	56.7%
CC(=O)Nc1ccc(NC(=O)c2cc(-c3cc(Cl)ccc3O)[nH]n2)cc1	155%
CNC(=O)c1cc(S(=O)(=O)N2CCN(c3ccccn3)CC2)cs1	143%
COc1ccc(Cl)cc1NC(=O)CN(C)C(=O)c1cnn(-c2ccccc2)n1	30.8%
Nc1nc(N)c2c3c(sc2n1)CN(Cc1ccccc1)CC3	88%
Cc1nc(-c2ccccn2)nc(NCCc2ccc(S(C)(=O)=O)cc2)c1Cl	118%
FC(F)(F)c1ccc(N(c2cccnc2)C2CCN(c3ccc(C(F)(F)F)cn3)CC2)cc1	59.5%
CC(C)(CN)c1nc(-c2ccc(Cl)c(O)c2)c(-c2ccnc(N)n2)[nH]1	88.2%

SMILES	percent growth
Nc1ncc(Br)cc1-c1nc2cc(Cl)cnc2[nH]1	105%
O=C(Nc1ccc(F)c(-c2nc3cc(-c4ccccc4)cnc3[nH]2)c1)N1CCCC1	95.8%
Cc1cc(C)n2nc(C(=O)Nc3cc(C(F)(F)F)ccc3N3CCOCC3)nc2n1	162%
CC[C@H](CO)NCCN[C@H](CC)CO	139%
Cn1ccnc1CNCCS(=O)(=O)c1cccc(Nc2ccc(-c3cccc(F)c3)cn2)c1	65.7%
NCCCC(N)(C(=O)O)C(F)F (stereo not drawn)	133%
CCc1nc2ccc(C(=O)NCc3ccc4c(c3)OCO4)cn2c1N(C)Cc1cccs1	44%
Cc1ccc(C(=O)Nc2ccc(S(=O)(=O)O)c3cc(S(=O)(=O)O)cc(S(=O)(=O)O)c23)cc1NC(=O)c1cccc(NC(=O)Nc2cccc(C(=O)Nc3cc(C(=O)Nc4ccc(S(=O)(=O)O)c5cc(S(=O)(=O)O)cc(S(=O)(=O)O)c45)ccc3C)c2)c1	141%
Nc1ncnc2c1c(-c1cnc3ccccc3c1)nn2CC1CCNCC1	93.3%
CCc1ccc([C@@H]2C[C@H](C(F)(F)F)n3ncc(C(=O)NCc4ccc(OC)cc4)c3N2)cc1	60.8%
COc1ccc(C2(C(=O)Nc3ccc(Br)cc3)CCCC2)cc1	56.2%
CCOc1ccccc1C(=O)Nc1cccc(-c2nc3ncccn3c2C)c1	97.2%
O=C1Nc2ccc(Br)cc2C12NCCc1c2[nH]c2ccccc12 (stereo not drawn)	63.6%
O=C(NC1=NCCS1)c1sc2cc(F)ccc2c1Cl	107%
CCCCc1ccc(NC(=O)Nc2ccc(O[C@H]3CCCC[C@@H]3N(C)c3ccccc3)c(F)c2)cc1	122%
CC(C)(C)OC(=O)N1CCN(c2cc(-c3ccc(Oc4ccccc4)cc3)n[nH]2)CC1	112%
CCCNC(=O)N1CCC2(CC1)CC(=O)c1cc(C)ccc1O2	102%
CC(C(=O)N1CCCC1)N1CCN(S(=O)(=O)c2ccc(C(C)(C)C)cc2)CC1 (stereo not drawn)	89.9%
O=C(Nc1nnc(S)s1)c1cc(Br)ccc1Cl	97%
